Data from the supplement of paper PMC13380429.

System: Vero E6 infected with SARS-CoV-2
Experiment: inhibition of SARS-CoV-2 cytopathic effect; higher = more antiviral protection, active = above 15
Details: 48 h

Measured: inhibition of SARS-CoV-2 cytopathic effect

CC(=O)OCC(=O)[C@@]12N=C(C)O[C@@H]1C[C@H]1[C@@H]3CCC4=CC(=O)C=C[C@]4(C)[C@H]3[C@@H](O)C[C@@]12C [Deflazacort (Calcort)]
inactive: 1 nM 2.25% | 8.33 nM -0.15% | 100 nM -11.5% | 833.33 nM 2.17% | 10000 nM 0.96%

CNC(=O)c1ccc(N2C(=S)N(c3cnc(C#N)c(C(F)(F)F)c3)C(=O)C23CCC3)cc1F [apalutamide]
inactive: 1 nM 0.94% | 8.33 nM 1.02% | 100 nM 1.33% | 833.33 nM 0.68% | 10000 nM 1.02%

CCNCCCNCCCCNCCCNCC
inactive: 1 nM -0.97% | 8.33 nM 1.01% | 100 nM 3.25% | 833.33 nM 3.4% | 10000 nM 11.4%

O=C(CCBr)N1CC[N+]2(CC1)CC[N+]1(CCN(C(=O)CCBr)CC1)CC2 [spirobromin]
inactive: 1 nM -0.01% | 8.33 nM -0.86% | 100 nM -0.61% | 833.33 nM -2.75% | 10000 nM -3.3%

CCCCC/C=C\C/C=C\C/C=C\CCCCC(=O)O [gamma-linolenic-acid]
inactive: 1 nM -0.6% | 8.33 nM -2.39% | 100 nM -2.33% | 833.33 nM -1.24% | 10000 nM -1.03%

C[C@H](CCC(=O)NCCS(=O)(=O)O)[C@H]1CC[C@H]2[C@@H]3[C@H](O)C[C@@H]4C[C@H](O)CC[C@]4(C)[C@H]3C[C@H](O)[C@]12C [taurocholate]
inactive: 1 nM -8.93% | 8.33 nM -4.1% | 100 nM -6.72% | 833.33 nM -7.82% | 10000 nM -8.38%

C=Cc1cc(O)cc2nc(-c3ccc(O)c(F)c3)oc12 [prinaberel]
inactive: 1 nM 0.2% | 8.33 nM 0.74% | 100 nM 1.61% | 833.33 nM 0.55% | 10000 nM 0.56%

C=C1/C(=C\C=C2/CCC[C@]3(C)[C@@H]([C@H](C)/C=C/C=C/C(O)(CC)CC)CC[C@@H]23)C[C@@H](O)C[C@@H]1O [seocalcitol]
inactive: 1 nM -3.06% | 8.33 nM -2.2% | 100 nM -0.09% | 833.33 nM 1.95% | 10000 nM 1.01%

CCN(CC)CCOCCOC(=O)C(CC)(CC)c1ccccc1 [oxelaidin]
inactive: 1 nM -3.54% | 8.33 nM 0.15% | 100 nM 0.38% | 833.33 nM -0.56% | 10000 nM 0.38%

CCCCCCCCCCCCCCCCO [1-hexadecanol]
inactive: 1 nM -1.82% | 8.33 nM 0.36% | 100 nM -0.66% | 833.33 nM -0.99% | 10000 nM -4.02%

Cc1cc(NC(=O)C(c2ccccc2)N2CCCc3ccccc32)no1 (stereo not given)
inactive: 1 nM 0.33% | 8.33 nM -0.92% | 100 nM 1.85% | 833.33 nM 0.35% | 10000 nM 3.91%

Cc1cc(C)cc(C(=O)O[C@H]2C[C@H]3CC[C@@H](C2)N3C)c1 [tropanyl-3,5-dimethylbenzoate]
inactive: 1 nM -1.37% | 8.33 nM 1.19% | 100 nM 2.71% | 833.33 nM -1.34% | 10000 nM 1%

CC(=O)Nc1nc2c(Oc3cc(-c4ccc(C(F)(F)F)cc4)ncn3)cccc2s1
inactive: 1 nM 1.07% | 8.33 nM 0.66% | 100 nM 2.03% | 833.33 nM 2.31% | 10000 nM 1.83%

O=C1CCCN1CC#CCN1CCCC1 [oxotremorine-sesquifumarate]
inactive: 1 nM 0.81% | 8.33 nM 2.23% | 100 nM 4.01% | 833.33 nM 3.15% | 10000 nM 0.96%

CC[C@@H](CO)NC(=O)[C@@H]1C=C2c3cccc4[nH]cc(c34)C[C@H]2N(C)C1 [methylergometrine]
inactive: 1 nM -0.77% | 8.33 nM 0.44% | 100 nM -0.17% | 833.33 nM 0.13% | 10000 nM 0%

COc1cc(C(=O)NCc2ccc(OCCN(C)C)cc2)cc(OC)c1OC [trimethobenzamide]
inactive: 1 nM -2.2% | 8.33 nM -1.41% | 100 nM 2.21% | 833.33 nM -1.81% | 10000 nM -0.65%

CSc1ccccc1OCC(O)CNC(C)C (stereo not given) [tiprenolol]
inactive: 1 nM -1.52% | 8.33 nM 2.58% | 100 nM -1.94% | 833.33 nM 0.37% | 10000 nM 3.9%

CC(=O)N(CC(C)C(=O)O)c1c(I)cc(I)c(N)c1I (stereo not given) [iocetamic-acid]
inactive: 1 nM -1.3% | 8.33 nM 1.93% | 100 nM 1.81% | 833.33 nM 0.62% | 10000 nM 3.4%

CC[C@H](C)[C@@H]1NC(=O)[C@H](Cc2ccc(OC)cc2)NC(=O)CCCSC[C@@H](C(=O)N2CCC[C@H]2C(=O)N[C@@H](CC(C)C)C(=O)NCC(N)=O)NC(=O)[C@H](CC(N)=O)NC(=O)[C@H](CCC(N)=O)NC1=O [carbetocin]
inactive: 1 nM -1.89% | 8.33 nM 0.45% | 100 nM -1.53% | 833.33 nM 1.22% | 10000 nM -1.25%
